TDP1 cell noCPT: qHTS for Inhibitors of human tyrosyl-DNA phosphodiesterase 1 (TDP1): qHTS in cells in absence of CPT; DT40 Tdp1-/- hTDP1 cells, no CPT, ATP luminescence, 48 h; Potency, µM (top dose mostly 46.2 µM), without a hit: top-dose activity change, negative = growth inhibition, hits mostly inhibitors; hit rate 15% among 420,000; further: potency means the concentration at half of the fitted maximal effect; nearly all actives have a fitted effect of over 55% in size
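Growth kinetics read by CellTiter-Glo luminescence after ≥48 hr at 37 °C. Cells: DT40 Tdp1-/- stably carrying human TDP1, 400 per well, compound exposure in the absence of CPT (DMSO vehicle).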
DT40 TDP1 CPT: qHTS for Inhibitors of human tyrosyl-DNA phosphodiesterase 1 (TDP1): qHTS in cells in presence of CPT. chicken DT40 Tdp1-/-;hTDP1 cells + 20 nM CPT, ATP luminescence, 48 h. Potency, µM (highest dose often 46.2 µM), inactives show at the highest dose activity change, negative = growth inhibition, hits mostly inhibitors. hit rate 12% among 420,000; further: potency means the concentration at half of the fitted maximal effect; nearly all actives have a fitted effect of over 55% in size
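Chicken DT40 Tdp1-/- cells stably complemented with human TDP1 were seeded at 400 cells/well in medium containing 20 nM camptothecin, exposed to pin-transferred compounds, and grown at 37 °C for at least 48 hr. Viability was read as ATP luminescence.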
Gal4-VP16 FLuc: VP16 counterscreen qHTS for inhibitors of ROR gamma transcriptional activity | Drosophila S2 Gal4-VP16 UAS-luciferase, luminescence, 20 h | hit rate 3.5% among 310,000 | Potency, µM (series often up to 53.6 µM), for the others: top-dose activity, negative = inhibition, actives largely listed as inhibitors;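 further: Gal4-VP16 expression switched on by copper sulfate through the metallothionein promoter; potency means the concentration at half of the fitted maximal effect; nearly all actives have a fitted effect of over 50% in size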
IL1B secr inh: qHTS for Inhibitors of Inflammasome Signaling: IL-1-beta AlphaLISA Primary Screen; AID 743279, 2014; activity change, % at 57.5 µM; hit rate 4.7% among 360,000; THP-1 LPS/ATP IL-1B secretion, AlphaLISA, 16 h; active compounds read low; in the data active means activity change below about -50%; inconclusive means mostly about -30% to -49%
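THP-1 cells pretreated 1 hr with compounds (up to 57.5 uM final), then stimulated with LPS (250 ng/mL final) plus ATP (1.25 mM final); secreted IL-1B measured by AlphaLISA after 16 hr, decreased signal indicating inhibition.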
ELG1 DNA repair: qHTS screen for small molecules that inhibit ELG1-dependent DNA repair in human embryonic kidney (HEK293T) cells expressing luciferase-tagged ELG1 | hit rate 2.3% among 330,000 | HEK293T ELG1-luciferase reporter, luminescence, 16 h; DNA damage induced by 5-fluorouridine | Potency, µM (doses to about 46.1 µM), inactives show top-dose activity change, negative = inhibition, most hits filed as inhibitors; further: potency means the concentration at half of the fitted maximal effect; nearly all actives have a fitted effect of over 55% in size
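In this reporter screen, reduction of luminescence relative to DMSO vehicle indicated activity. Compounds and 5-fluorouridine were added together to 2,000 cells per well, incubated for 16 hr at 37 °C, then developed with ONE-Glo.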
RORg inh: qHTS for inhibitors of ROR gamma transcriptional activity; AID 2551, 2010; hit rate 5.4% among 310,000; Drosophila S2 Gal4-RORgamma UAS-luciferase reporter, 20 h; Potency, µM (highest dose often 53.6 µM), for the others: at the highest dose activity change, negative = inhibition, usual class: inhibitors; Nuclear receptor ROR-gamma (Mus musculus), P51450; further: potency means the concentration at half of the fitted maximal effect; nearly all actives have a fitted effect of over 60% in size
Target sequence (P51450 whole entry, looked up, the tested form may be a part): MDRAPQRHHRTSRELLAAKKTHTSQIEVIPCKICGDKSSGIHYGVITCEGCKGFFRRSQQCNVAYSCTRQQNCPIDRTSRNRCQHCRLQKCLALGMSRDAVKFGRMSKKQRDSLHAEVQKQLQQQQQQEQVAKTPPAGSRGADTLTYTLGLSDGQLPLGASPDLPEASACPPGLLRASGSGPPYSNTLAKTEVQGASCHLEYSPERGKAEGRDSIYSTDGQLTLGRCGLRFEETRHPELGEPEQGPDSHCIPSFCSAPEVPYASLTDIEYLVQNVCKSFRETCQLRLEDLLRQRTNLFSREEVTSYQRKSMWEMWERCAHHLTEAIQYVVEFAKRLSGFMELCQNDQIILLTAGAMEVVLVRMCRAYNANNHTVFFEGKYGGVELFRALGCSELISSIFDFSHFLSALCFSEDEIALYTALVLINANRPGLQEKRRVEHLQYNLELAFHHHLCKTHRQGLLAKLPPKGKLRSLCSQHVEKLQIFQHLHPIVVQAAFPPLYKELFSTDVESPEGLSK
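Compounds are pin-transferred onto Drosophila Schneider cells expressing a copper-inducible Gal4–ROR gamma transactivation domain fusion. After 1 hr, copper sulfate is added to 700 uM final; luciferase is read 20 hr later.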
Starred values were filed as active, the others as inactive; i = inactive; ? = inconclusive; . = no result shown; ! = not confirmed by another sample; [ ] = remark or other dose. In the library only some 21% were active in any assay of this set; here they are far more common. Unless noted, the call rests on the fitted dose curve; in most records, active means well fitted curve in the direction sought with a large enough effect; inconclusive means small, poorly fitted or top-dose-only effect, or another doubt; inactive means no such curve, though single readings can be large; an effect the other way counts as inactive or inconclusive. On the % scale 0 is the no-effect control and ±100 the full control effect.

SMILES	TDP1 cell noCPT	DT40 TDP1 CPT	Gal4-VP16 FLuc	IL1B secr inh	ELG1 DNA repair	RORg inh
C=CCN1CC[C@]23c4c5ccc(O)c4O[C@H]2[C@@H](O)C=C[C@H]3[C@H]1C5	?	7%	-1%	.	.	3%
Cc1ccc(Cn2nnnc2CN2CCC(n3nnc4cc(C(F)(F)F)ccc43)CC2)cc1	21µM*	?	-24%	?	?	-18%
COc1ccc(CCNC2CCCCC2)cc1OC	11%	16%	7%	0	5%	-15%
COC(=O)C1=C(c2ccc(Cl)c(C(F)(F)F)c2)C[C@@H]2CC[C@H]1N2C(=O)NCCCOC(C)C	13µM*	26µM*	.	-13	-10%	.
Cc1cc(-c2cc(C)c(N)c(C)c2)cc(C)c1N	-14%	-5%	7%	-3	.	-7%
Cn1c(O)c(C(=Nc2ccc(F)cc2)c2ccccc2Cl)c(=O)n(C)c1=O	7.3µM*	?	1%	-24	?	20%
COc1ccccc1-n1c(O)c(/C=N/NC(=S)Nc2ccccc2)c(=O)[nH]c1=S	?	-6%	1%	?	?	-1%
CCc1nn(CC(=O)N2CCN(Cc3ccc4c(c3)OCO4)CC2)c(=O)c2cc3occc3n12	?	?	-4%	-19	21µM*	-18%
C=C(C)C#N	.	.	5%	.	.	12%
COc1ccc(OCC#CCN2CCNCC2)cc1	4%	-6%	1%	-15	?	3%
CC/C(=N\Nc1ccccc1)c1c(O)n(C)c(=O)n(C)c1=O	?	?	-8%	49	-4%	?
CCc1cc(-c2nnn(CCC3COCCO3)c2CC)cc(CC)c1-c1cn(Cc2ccc3ccccc3c2)nn1 (stereo unspecified)	8.2µM*	21µM*	.	4	.	.
C[C@@H]1CC[C@H]2[C@@H](C)C(=O)O[C@@H]3OC4(C)CC[C@@H]1[C@]32OO4	.	.	2%	.	.	-8%
Cc1ccc(C)c(OCc2cc(C(=O)N3C[C@H]4C[C@@H](C3)c3cccc(=O)n3C4)no2)c1	7%	-6%	-2%	i	-4%	-13%
COc1ccc(-c2nn3c(=O)cc(CN4CCN(C(=O)COc5ccc(F)cc5)CC4)nc3s2)cc1	?	-28%	.	.	.	.
COc1ccc(OC(=O)N(C)C[C@@H]2OCc3cnnn3CCCC(=O)N([C@H](C)CO)C[C@H]2C)cc1	1%	-11%	.	9	.	.
O=c1c2ccccc2nc(N2CCCC2)n1-c1ccc(Cl)cc1	16µM*	21µM*	-7%	25	-2%	45%
CN(C)CCCOc1nn(Cc2ccccc2)c2ccccc12	23µM*	?	7%	-10	22%	-19%
Cn1cc(C=C(C#N)C#N)c2ccccc21	12%	7%	2%	-3	4%	-11%
CCOP(=O)(OCC)C(NC(=O)c1ccccc1)=C(Cl)Cl	-3%	-28%	1%	-25	10%	16%
CCc1cccc(NC(=O)c2ccc(NC(=O)N3CCSc4ncccc43)cc2)c1	16µM*	21µM*	.	.	.	.
O=C(O)CCC(=O)OC[C@@H](NC(=O)C(Cl)Cl)C(O)c1ccc([N+](=O)[O-])cc1 (stereo partly specified)	?	?	-10%	.	.	-8%
CC(O)C1C=CC=CC(=O)OC2CC3OC4C5OC5(C)CCC4(COC(=O)C4OC4(C)C(O)CO1)C2(C)C31CO1 (stereo unspecified)	0.052µM*	0.052µM*	.	-100*	.	.
CN1CCC2=C[C@@H](O)[C@@H]3OC(=O)c4cc5c(cc4C3C21)OCO5 (stereo partly specified)	-26%[9.04 µM]	-25%[9.04 µM]	-29%	.	.	3%
c1ccc(C2CN3CCC2CC3)cc1 (stereo unspecified)	-4%	5%	-5%	0	3%	-10%
SMILES	TDP1 cell noCPT	DT40 TDP1 CPT	Gal4-VP16 FLuc	IL1B secr inh	ELG1 DNA repair	RORg inh
Cc1onc(-c2ccccc2)c1C(=O)Nc1ccc(S(=O)(=O)N2CCCC2)cc1	-25%	?	-25%	19	11%	8.9µM*
C=CCOC(C)=O	.	.	3%	.	.	9%
Clc1cccc(C(c2ccc3nc[nH]c3c2)n2ccnc2)c1 (stereo unspecified)	27µM*	?	-5%	.	.	3%
CN(C)c1ccc(C(=O)N/N=C/C23CC[C@@H](O)CC2(O)CC[C@@H]2[C@@H]3CCC3(C)C(C4=CC(=O)OC4)CCC23O)cc1 (stereo partly specified)	5%	9%	2%	?	8.2µM*	-18%
CC(C)(N)Cc1ccc(Cl)cc1	-27%	?	-10%	.	.	-2%[10 µM]
Cc1cc(C)c2c(ccc3cccc[n+]32)c1	21µM*	?	.	-61*	.	.
COC(=O)C1=C(c2ccc(OC)c(OC)c2)C[C@@H]2CC[C@H]1N2C(=O)NCCc1ccccc1	?	-27%	.	25	?	.
CC1(C)C(O)CC(O)[C@]2(C)C1CC(O)[C@]1(C)C2CC[C@@]2(C)C(c3ccoc3)CC3OC312 (stereo partly specified)	-13%	-8%	-6%	.	.	-1%
CCN(CC)C(=O)[C@@H]1C=C2c3cccc4[nH]cc(c34)C[C@H]2N(C)C1	40µM*	40µM*	.	.	.	.
CN1C[C@@H](CO)C=C2c3cccc4[nH]cc(c34)CC21 (stereo partly specified)	-24%	10%	4%	.	.	-1%
N[C@H](CP(=O)(O)O)C(=O)O	-3%	21%	-2%	.	.	-6%
O=C(C1CCN(c2nc3ccc(Br)cc3s2)CC1)N1CCC2(CC1)OCCO2	12µM*	12µM*	9%	-29	?	41%
CC(O)(CS(=O)(=O)c1cccc(C(F)(F)F)c1)C(=O)Nc1cccc(C(F)(F)F)c1 (stereo unspecified)	?	?	-5%	-5	-6%	8%
O=C1Nc2ccc(Cl)cc2C(c2ccccc2)=NC1O (stereo unspecified)	?	?	0%	.	.	4%
